The source made the active and inactive calls.

The nature of experiment [1]: small molecules captured by biotinylated probe aFSTL3 – biochemical, small-molecule microarray, fluorescence 635/667, stem cell growth factor project, primary screen (AID 1064).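 Also: measures binding of the biotinylated anti-FSTL3 antibody to printed compounds.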 As to conditions: higher = more signal.
Experiment [2] is described as follows: binders from COS7 lysate, DM2A8 probe, primary screen, torsin A project, cell lysate, small-molecule microarray, fluorescence 635/667 (AID 1065). Conditions: higher = more signal, COS7 lysate expressing mutant human TOR1A.
Experiment [3] in a line: small molecules captured by biotinylated probe aFGF2 – biochemical, small-molecule microarray, fluorescence 635/667, stem cell growth factor project, primary screen (AID 1067).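 Also: measures binding of biotinylated aFGF2 protein to printed compounds on slides; z-score merges feature fluorescence and signal-to-noise across triplicate slides.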 Conditions: higher = more signal.
A short description of experiment [4]: small molecules captured by biotinylated probe aFGF10 – biochemical, small-molecule microarray, fluorescence 635/667, stem cell growth factor project, primary screen (AID 1071).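 Also: score merges 667 nm spot intensity and signal to noise from triplicate slides.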 Conditions: higher = more signal.
Experiment [5] concerns the target Neurogenic locus notch homolog protein 2 (Homo sapiens) (UniProt Q04721). The experiment is described as follows: small molecules binding Notch2 protein – biochemical, small-molecule microarray, 635 nm fluorescence, stem cell growth factors, primary screen (AID 1073). Conditions: higher = more signal.
For experiment [6], the target named is Pro-neuregulin-1, membrane-bound isoform (Homo sapiens) (UniProt Q02297). Description: small molecules binding neuregulin-1 protein – biochemical, small-molecule microarray, fluorescence 635/667, psychiatric disease protein project, primary screen (AID 1075).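 Also: score combines 667 nm spot fluorescence with signal to noise.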 As to conditions: NRG1 binding, 635 nm fluorescence, higher = more signal.
Experiment [7] concerns Neuregulin-1 EGF-like domain. Description: small molecules binding NRG1 EGF domain – biochemical, small-molecule microarray, 635 nm fluorescence, primary screen (AID 1081).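 Also: binding of the protein to compounds printed on small-molecule microarray slides.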 As to conditions: higher = more signal.
Experiment [8] in a line: FRG1 expression reporter modulators in myotubes – cell-based, C2C12 myotubes, firefly/Renilla luciferase, luminescence, FRG1 inhibition for FSHD, primary screen (AID 1084). As to conditions: FRG1 promoter luciferase, higher = more signal, called active from +8 up or from −8 down.
Experiment [9] can be described thus: small molecules captured by biotinylated probe aFST – biochemical, small-molecule microarray, fluorescence 635/667, stem cell growth factor project, primary screen (AID 1086).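 Also: score merges 667 nm fluorescence with signal-to-noise of each printed compound spot.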 Conditions: higher = more signal.
The nature of experiment [10]: binders of probe aHhip on microarray, primary screen, stem cell growth factor project, biochemical, small-molecule microarray, fluorescence 635/667 (AID 1087).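 Also: score merges spot fluorescence at 667nm with spot signal to noise ratio.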 As to conditions: higher = more signal.
Experiment [11] deals with PRMT1 (protein arginine N-methyltransferase 1). Description: small molecules binding arginine methyltransferase PRMT1 – biochemical, small-molecule microarray, 635 nm fluorescence, primary screen (AID 1088).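 Also: binding of Prmt1 protein to compounds spotted on small-molecule microarray slides.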 As to conditions: higher = more signal.
Experiment [12] in a line: growth effects on S. cerevisiae YJM789 – YJM789 clinical isolate, OD600, 24 h, basal, primary screen (AID 1089).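 Also: growth of clinical yeast isolate S. cerevisiae YJM 789 seeded 1000 cells per well; test concentration not given here.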 Conditions: higher = more signal, called active from +8 up or from −8 down.
The nature of experiment [13]: S. pombe growth modifiers, basal conditions – strain 972, OD600, 24 h, no modulator, primary screen (AID 1090).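 Also: basal condition with compound alone and no growth modifier present; test concentration not given here.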 Conditions: S. pombe 972 growth, higher = more signal, called active from +8 up or from −8 down.
Experiment [14] is described as follows: budding yeast growth modifiers under rapamycin – strain BY4716, OD600, 96 h, primary screen (AID 1091). Also: test concentration not given here. As to conditions: S. cerevisiae BY4716 + rapamycin, higher = more signal, called active from +8 up or from −8 down.
Experiment [15] has as its target Torsin-1A-interacting protein 2 (Homo sapiens) (UniProt Q8NFQ8). The experiment is described as follows: small molecules binding lysate-expressed LULL1 – cell lysate, human LULL1 lysate, 635/667 nm fluorescence, primary screen (AID 1092).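 Also: score merges per-feature 667 nm fluorescence with signal-to-noise.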 Conditions: small-molecule microarray, hLULL1 lysate binding, 635 nm fluorescence; higher = more signal.
The nature of experiment [16]: optical density change of DRC41 E. coli – strain DRC41, OD650, 24 h, E. coli filamentation project, primary screen (AID 1093).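 Also: MC1000 strain lacking acrAB efflux and sulA so SOS filamentation is blocked; test concentration not given here.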 Conditions: E. coli DRC41 growth, higher = more signal, called active from +8 up or from −8 down.
Experiment [17] can be described thus: probe aLefty2 binding to arrayed compounds – biochemical, biotinylated probe, 635/667 nm fluorescence, primary screen (AID 1094).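 Also: score merges spot fluorescence near 667 nm with spot signal-to-noise ratio.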 Conditions: small-molecule microarray, higher = more signal.
The test system of experiment [18] is Noggin (protein binding on small-molecule microarray). The experiment is described as follows: small molecules binding Noggin protein – biochemical, 635/667 nm fluorescence, primary screen (AID 1095).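 Also: score merges 667 nm feature fluorescence with signal to noise over triplicate slides.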 As to conditions: 635 nm fluorescence, higher = more signal.
Experiment [19] concerns the target Neurogenic locus notch homolog protein 3 (Homo sapiens) (UniProt Q9UM47). Description: small molecules binding NOTCH3 protein – biochemical, 635/667 nm fluorescence, primary screen (AID 1096). As to conditions: small-molecule microarray, 635 nm fluorescence, higher = more signal.
Experiment [20] is described as follows: probe aEGFR binding to arrayed compounds – biochemical, biotinylated probe, 635/667 nm fluorescence, primary screen (AID 1097).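 Also: probe is a biotinylated anti-EGFR antibody binding compounds printed on slides; score combines fluorescence near 667 nm and signal to noise of each spot.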 As to conditions: small-molecule microarray, higher = more signal.

Neurogenic locus notch homolog protein 3 (Homo sapiens), sequence (Q9UM47 whole entry, looked up): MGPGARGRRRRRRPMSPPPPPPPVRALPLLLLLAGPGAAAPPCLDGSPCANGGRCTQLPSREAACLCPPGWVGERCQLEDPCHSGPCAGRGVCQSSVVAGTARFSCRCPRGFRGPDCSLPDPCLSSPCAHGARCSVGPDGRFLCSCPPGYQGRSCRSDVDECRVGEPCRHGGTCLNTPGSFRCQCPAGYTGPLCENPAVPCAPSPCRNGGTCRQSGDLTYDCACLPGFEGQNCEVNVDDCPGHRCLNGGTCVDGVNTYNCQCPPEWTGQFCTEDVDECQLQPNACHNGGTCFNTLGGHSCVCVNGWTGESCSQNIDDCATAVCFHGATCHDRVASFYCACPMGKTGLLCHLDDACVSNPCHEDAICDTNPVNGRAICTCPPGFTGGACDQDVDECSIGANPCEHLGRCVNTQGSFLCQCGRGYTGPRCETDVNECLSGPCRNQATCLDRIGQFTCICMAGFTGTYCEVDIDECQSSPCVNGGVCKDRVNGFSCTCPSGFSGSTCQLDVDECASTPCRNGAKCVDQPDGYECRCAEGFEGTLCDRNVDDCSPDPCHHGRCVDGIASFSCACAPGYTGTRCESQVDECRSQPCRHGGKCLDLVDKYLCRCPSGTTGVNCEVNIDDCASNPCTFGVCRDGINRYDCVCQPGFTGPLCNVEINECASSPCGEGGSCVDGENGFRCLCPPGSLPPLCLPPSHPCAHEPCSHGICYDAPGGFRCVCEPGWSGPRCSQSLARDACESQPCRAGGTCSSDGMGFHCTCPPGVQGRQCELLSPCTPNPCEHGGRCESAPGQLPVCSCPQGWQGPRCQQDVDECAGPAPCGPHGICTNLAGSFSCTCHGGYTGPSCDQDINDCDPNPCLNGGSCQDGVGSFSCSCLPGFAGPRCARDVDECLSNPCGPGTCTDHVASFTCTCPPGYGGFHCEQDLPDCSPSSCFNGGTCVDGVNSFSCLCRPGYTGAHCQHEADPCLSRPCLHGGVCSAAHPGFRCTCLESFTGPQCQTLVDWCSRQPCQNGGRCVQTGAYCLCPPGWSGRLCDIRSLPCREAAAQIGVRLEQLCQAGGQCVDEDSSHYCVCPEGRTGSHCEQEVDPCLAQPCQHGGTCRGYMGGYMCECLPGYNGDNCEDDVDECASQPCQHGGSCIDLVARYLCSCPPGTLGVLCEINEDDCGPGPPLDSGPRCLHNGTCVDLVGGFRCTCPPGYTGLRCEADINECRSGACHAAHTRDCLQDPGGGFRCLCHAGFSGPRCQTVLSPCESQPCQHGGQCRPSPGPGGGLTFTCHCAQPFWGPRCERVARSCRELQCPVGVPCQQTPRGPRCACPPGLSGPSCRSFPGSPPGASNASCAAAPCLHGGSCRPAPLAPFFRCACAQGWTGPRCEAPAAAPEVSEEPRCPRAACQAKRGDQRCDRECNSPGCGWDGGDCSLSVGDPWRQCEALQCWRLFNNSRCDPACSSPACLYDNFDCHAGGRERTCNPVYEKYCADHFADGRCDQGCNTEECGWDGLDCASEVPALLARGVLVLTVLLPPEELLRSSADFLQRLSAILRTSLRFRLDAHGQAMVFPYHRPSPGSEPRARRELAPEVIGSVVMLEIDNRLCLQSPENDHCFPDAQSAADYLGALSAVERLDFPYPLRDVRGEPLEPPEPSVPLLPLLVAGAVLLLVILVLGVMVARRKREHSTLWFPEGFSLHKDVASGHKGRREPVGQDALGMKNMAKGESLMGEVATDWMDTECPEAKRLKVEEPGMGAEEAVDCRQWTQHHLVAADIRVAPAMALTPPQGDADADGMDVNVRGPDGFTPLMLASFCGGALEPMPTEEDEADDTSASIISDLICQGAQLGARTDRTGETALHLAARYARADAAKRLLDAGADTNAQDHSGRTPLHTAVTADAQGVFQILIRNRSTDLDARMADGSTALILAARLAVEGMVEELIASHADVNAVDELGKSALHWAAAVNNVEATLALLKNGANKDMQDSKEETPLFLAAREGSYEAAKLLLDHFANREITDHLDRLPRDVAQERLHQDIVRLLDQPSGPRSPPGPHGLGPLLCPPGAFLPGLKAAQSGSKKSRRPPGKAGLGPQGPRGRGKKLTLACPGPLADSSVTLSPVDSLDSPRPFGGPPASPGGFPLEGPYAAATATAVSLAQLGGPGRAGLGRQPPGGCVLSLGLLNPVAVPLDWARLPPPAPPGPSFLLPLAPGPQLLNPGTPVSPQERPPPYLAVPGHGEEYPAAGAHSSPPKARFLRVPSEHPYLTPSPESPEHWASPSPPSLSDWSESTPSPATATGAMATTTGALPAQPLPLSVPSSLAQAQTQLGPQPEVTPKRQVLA
Torsin-1A-interacting protein 2 (Homo sapiens), sequence (Q8NFQ8 whole entry, looked up): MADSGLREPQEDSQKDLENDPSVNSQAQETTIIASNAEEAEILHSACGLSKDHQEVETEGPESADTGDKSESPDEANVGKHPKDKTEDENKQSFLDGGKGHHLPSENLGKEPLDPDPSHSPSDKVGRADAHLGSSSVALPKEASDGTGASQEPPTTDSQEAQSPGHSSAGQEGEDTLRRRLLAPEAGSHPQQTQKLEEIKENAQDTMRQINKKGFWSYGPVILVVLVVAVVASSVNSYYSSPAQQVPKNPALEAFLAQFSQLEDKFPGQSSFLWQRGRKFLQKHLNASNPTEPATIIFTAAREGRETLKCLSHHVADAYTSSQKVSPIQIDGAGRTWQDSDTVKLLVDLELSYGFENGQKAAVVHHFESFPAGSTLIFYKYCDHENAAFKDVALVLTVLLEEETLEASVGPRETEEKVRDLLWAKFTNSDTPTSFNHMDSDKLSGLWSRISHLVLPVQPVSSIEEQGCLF
Pro-neuregulin-1, membrane-bound isoform (Homo sapiens), sequence (Q02297 whole entry, looked up, the tested form may be a part, canonical isoform): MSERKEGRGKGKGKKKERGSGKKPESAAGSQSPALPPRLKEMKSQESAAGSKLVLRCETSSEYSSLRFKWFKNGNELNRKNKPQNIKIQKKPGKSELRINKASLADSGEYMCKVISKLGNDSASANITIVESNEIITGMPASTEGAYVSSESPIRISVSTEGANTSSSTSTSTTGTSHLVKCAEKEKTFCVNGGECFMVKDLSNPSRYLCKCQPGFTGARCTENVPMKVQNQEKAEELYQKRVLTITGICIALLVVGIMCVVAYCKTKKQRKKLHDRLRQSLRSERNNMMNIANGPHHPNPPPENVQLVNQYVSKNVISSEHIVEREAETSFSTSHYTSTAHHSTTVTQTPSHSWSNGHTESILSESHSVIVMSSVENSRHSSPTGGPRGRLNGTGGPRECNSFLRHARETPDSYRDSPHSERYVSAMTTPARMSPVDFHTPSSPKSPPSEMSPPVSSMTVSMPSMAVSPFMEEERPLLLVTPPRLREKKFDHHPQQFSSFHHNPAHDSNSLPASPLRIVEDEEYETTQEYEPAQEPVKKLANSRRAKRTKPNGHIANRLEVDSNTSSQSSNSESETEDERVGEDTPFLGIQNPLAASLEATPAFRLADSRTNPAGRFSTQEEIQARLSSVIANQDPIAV

As to `NC(=O)NCC#Cc1ccc2c(c1)[C@]1(C(=O)N2)[C@H](C(=O)Nc2nc3ccccc3s2)[C@H]2C(=O)O[C@H](c3ccccc3)[C@H](c3ccccc3)N2[C@@H]1c1ccc(OCCO)cc1`, the composite z-score in [1] was 0.155; in experiment [2], -0.164; in [3], 0.0526; in experiment [4], 0.331; in [5] it was 0.614; in experiment [6], -0.029. For the same compound, the composite z-score in [7] is -0.895; in experiment [9] it was 0.99; in experiment [10], -0.347; in experiment [11], -0.006; in experiment [15], 0.963; in [17], -0.0616. The composite z-score in experiment [18] is 0.479; in experiment [19], 0.353; in [20], -0.138. Besides, the z-score is 2.13 (inactive) in experiment [8]; 1.83 (inactive) in experiment [12]; 1.87 (inactive) in [13]; 2.18 (inactive) in experiment [14]; 0.976 (inactive) in experiment [16].
Turning to `COc1ccc(C#Cc2ccc3c(c2)[C@]2(C(=O)N3)[C@H](C(=O)Nc3nc4ccccc4s3)[C@H]3C(=O)O[C@H](c4ccccc4)[C@H](c4ccccc4)N3[C@@H]2c2ccc(OCCO)cc2)cc1`, the composite z-score in experiment [1] was -0.113; in [2] it was 1.45; in experiment [3], 0.0015; in experiment [4], 0.977; in experiment [5], 1.5; in experiment [6], 1.31. Besides, the composite z-score in experiment [7] is 1.08; in [9], 0.349; in experiment [10], -0.216; in [11], 1.55; in experiment [15], 2.7; in experiment [17] it was -0.0412. In addition, the composite z-score in experiment [18] was determined as 0.994; in experiment [19], 1.1; in experiment [20] it was 0.123. Also, the z-score in experiment [8] was 4.94 (inactive); in experiment [12] it was 3.16 (inactive); in experiment [13] it was 2.06 (inactive); in experiment [14] it was 1.64 (inactive); in experiment [16], 0.361 (inactive).
With `CC(C)C[C@@H]1NC(=O)[C@H]2C[C@@H](C(=O)NCCCCCNC(=O)CS)[C@@H](c3ccc(O)cc3)N2C1=O`, the composite z-score in experiment [1] was -0.208; in experiment [2], 0.929; in experiment [3] it was 0.283; in experiment [4], 0.834; in experiment [5] it was 0.74; in [6], 1. Moreover, the composite z-score in [7] is 1.3; in experiment [9], 0.0724; in experiment [10], -0.236; in [11] it was 1.54; in [15], 2.11; in experiment [17] it was -0.077. Further, the results for the composite z-score in experiment [18], in experiment [19] and in experiment [20] were 0.528, 0.634 and -0.0007, respectively. The z-score in experiment [8] was -0.232 (inactive); in [12], 0.553 (inactive); in [13], -0.12 (inactive); in experiment [14], 0.871 (inactive); in experiment [16], 0.488 (inactive).
As to `COCCOC(=O)N1C(=O)[C@@]2(c3cc(C#CC4(O)CCCCCC4)ccc31)[C@H](c1ccc(OCCO)cc1)N1[C@H](c3ccccc3)[C@H](c3ccccc3)OC(=O)[C@H]1[C@@H]2C(N)=O`, the composite z-score in experiment [1] is -0.392; in [2] it was 0.96; in experiment [3], 0.014; in experiment [4] it was 1.05; in [5], 0.96; in [6], 1.32. For the same compound, the composite z-score in [7] is 1.14; in experiment [9], 0.48; in experiment [10], -0.0645; in experiment [11], 1.53; in experiment [15] it was 1.67; in experiment [17], 0.0494. For the same compound, the values for the composite z-score in [18], in experiment [19] and in [20] were 1.52, 1.06 and -0.013, respectively. The z-score in [8] was 0.11 (inactive); in experiment [12] it was 1.29 (inactive); in [13] it was 0.926 (inactive); in [14], 4.69 (inactive); in [16], 0.257 (inactive).

These data come from PubChem BioAssay.
